Sampled rows, rich in hits. Any-hit rate of the full collection: about 2.9%.
E-sel TNF inh – TNF alpha driven E-selectin expression inhibition | inhibition, % at 2 µM | HUVEC TNFa-induced E-selectin immunofluorescence, high content | 120,000 tested, 0.71% active;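 active = inhibition above the batch mean plus 3 SD, and confirmed as a hit on visual image review, cut at about 43% in these data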;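 note: 0% = TNF-stimulated DMSO wells and 100% = unstimulated control wells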
F-actin modifier – alters cytoskeleton assembly in HUVEC cells; HUVEC TNFa F-actin phalloidin imaging, high content; inhibition, % at 2 µM; 91,000 tested, 0.18% active;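 active = inhibition above the batch mean plus 3 SD and confirmed as a hit by visual image inspection, cut at about 30% in these data, passing the limit was not always enough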
ERa SRC1 pot – enhances coactivator binding to human estrogen receptor alpha; AID 639; coactivator binding (% of control), % at 25.6 µM; P03372; 86,000 tested, 1.3% active; TR-FRET ERalpha-LBD/SRC-Cy5 coactivator binding, 2 h; 100 = basal binding, no effect; in the data active = activity above about 200%;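 note: binding measured in presence of low estradiol as agonist stimulus; 0% = peptide alone without receptor and 100% = receptor with peptide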
Calb biofilm kill – kills Candida albicans biofilms; 85,000 tested, 0.14% active; inhibition, % at 6 µM; C. albicans biofilm + clotrimazole, Alamar Blue;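 active = inhibition above 20%; inactive = inhibition below 20%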;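 note: preformed 24 hr biofilms exposed to compound for 48 hr; 0% = biofilm without compound and 100% = blank killed by clotrimazole plus chlorhexidine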
ERb SRC1 inh – ER-beta (human) coactivator binding inhibition; TR-FRET ER-beta LBD / SRC1-Cy5 peptide binding; receptor agonist-loaded with 1 µM estradiol; inhibition, % at 25.6 µM; 86,000 tested, 1.3% active; AID 633;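 active = compounds whose percent inhibition of the receptor-coactivator binding signal exceeds about 50% in the single-dose screen, limit read from the data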;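 note: 0% = receptor plus peptide wells without compound and 100% = peptide-only wells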
Target sequence (Q92731 whole entry, looked up, the tested form may be a part): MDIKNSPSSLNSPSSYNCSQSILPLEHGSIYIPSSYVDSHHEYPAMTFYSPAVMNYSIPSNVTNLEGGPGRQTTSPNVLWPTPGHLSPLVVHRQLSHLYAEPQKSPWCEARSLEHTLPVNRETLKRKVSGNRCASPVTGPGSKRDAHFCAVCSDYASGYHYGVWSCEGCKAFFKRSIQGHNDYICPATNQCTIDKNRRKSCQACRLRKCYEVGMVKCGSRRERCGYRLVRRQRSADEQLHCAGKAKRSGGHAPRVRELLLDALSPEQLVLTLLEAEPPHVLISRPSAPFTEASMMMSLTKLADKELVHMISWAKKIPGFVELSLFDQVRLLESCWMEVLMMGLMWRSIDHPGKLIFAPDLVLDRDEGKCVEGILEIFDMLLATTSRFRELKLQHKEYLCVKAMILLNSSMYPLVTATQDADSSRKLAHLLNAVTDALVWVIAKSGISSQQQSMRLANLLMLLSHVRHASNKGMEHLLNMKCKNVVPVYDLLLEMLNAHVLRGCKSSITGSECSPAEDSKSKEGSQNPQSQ
ERa SRC1 inh – blocks coactivator binding to human estrogen receptor alpha; TR-FRET ER-alpha LBD / SRC-1 peptide, estradiol-bound; inhibition, % at 25.6 µM; 86,000 tested, 1.7% active; AID 629; in the data active = inhibition above about 50%;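 note: 0% = receptor plus peptide control and 100% = peptide only without receptor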
Numbers without * were called inactive; · = not tested or not shown; [ ] = dose if it differs, or a comment.

SMILES | E-sel TNF inh | F-actin modifier | ERa SRC1 pot | Calb biofilm kill | ERb SRC1 inh | ERa SRC1 inh
O=c1c2c3nc4ccccc4nc3n(-c3ccc4c(c3)OCCO4)c2ncn1CC1CCCO1 (stereo not given) | · | · | 42 | 5 | 39 | 69*
Clc1ccc(Nc2nc(-c3ccncc3)cs2)cc1 | 6 | -6 | 117 | 8 | 44 | 76*
COc1ccc(C2NC(c3ccc(OC)cc3)C(c3ccccc3)C(=O)C2c2ccccc2)cc1 (stereo not given) | -4 | · | · | · | · | ·
CCN(CC)c1ccc2c(Cl)c(Br)c(=O)oc2c1 | 96* | 28 | 139 | 2 | -4 | -3
COc1ccccc1-c1noc(CCC(=O)Nc2ccccc2Cl)n1 | 16 | 19 | 78 | 1 | -8 | -25
Cn1nc([N+](=O)[O-])c2c(-c3nc4ccccc4s3)c(N)n(C3CCCCC3)c2c1=O | 8 | · | 4 | 6 | 65* | 93*
O=C(NCCc1ccccc1)c1ccc2nc(-c3ccco3)c(-c3ccco3)nc2c1 | -21 | 3 | 27 | 3 | 88*[fluorescence artefact?] | 86*[fluorescence artefact?]
COc1ccc(/C(C)=N/NC(=O)CNC(=O)/C=C\c2ccco2)cc1 | -2 | · | · | · | · | ·
CSc1cc(-c2ccccc2)n(Cc2c(Cl)cccc2Cl)c(=O)c1C#N | 22 | · | 116 | 4 | 2 | 8
Cc1sccc1C1C(C#N)=C(N)SC(N)=C1C#N | -5 | 13 | 65 | 5 | -19 | -23
CC1(C)CC(=O)c2cc(OCC(=O)NCCCN3CCN(c4ccc(F)cc4)CC3)ccc2O1 | · | 48* | 105 | 1 | -7 | -1
O=C(CCN1CCc2ccccc2C1)Nc1ccccc1 | · | -5 | 124 | 8 | -2 | -4
CCOCCc1nnc(NC(=O)Cc2c(F)cccc2Cl)s1 | 2 | · | · | · | · | ·
CCn1c(NN)nc2sc3c(c2c1=O)CCC3 | -28 | 2 | 47 | -1 | 52* | 18
CCN(CC)CCN(C(=O)c1ccc(CN2CCCCC2)o1)C(C(=O)NC1CCCCC1)c1ccc(F)cc1 (stereo not given) | 10 | · | · | · | · | ·
N#Cc1ccccc1S(=O)(=O)N1CCN(c2cnccn2)CC1 | -5 | · | · | · | · | ·
N#CC1=C(N)SC(N)=C(C#N)C1CCC1CCCCC1 | 42 | -11 | 242* | 7 | 11 | 15
C[C@]12CC[C@H]3C(=CCc4cc(O)ccc43)[C@@H]1CCC2=O | · | · | 206* | 8 | 13 | 16
Cn1c(=O)[nH]c(=O)c2c1nc(N1CCN(Cc3ccccc3)CC1)n2CCCc1ccccc1 | · | -58 | 114 | 1 | -8 | -3
Cc1ccc(NC(=O)Nc2ccc3c(c2)N(C)C(=O)CS3)nc1 | 94* | -11 | 86 | 7 | 14 | 39
CC/C(=C\C1CCCCC1)C(NP(=O)(c1ccccc1)c1ccccc1)c1ccccc1 (stereo not given) | -11 | · | · | · | · | ·
COc1ccc(Cl)cc1-c1nc(-c2ccncc2)no1 | 16 | -2 | 268* | 5 | 34 | 30
COCCCNC(=O)c1c(NC(=O)c2cccs2)sc2c1CCCC2 | -6 | -30 | 331*[fluorescence artefact?] | 4 | 12 | 5
O=C(NCC(=O)N(Cc1cccs1)C(C(=O)NC1CCCCC1)c1ccco1)c1ccco1 (stereo not given) | 31 | -7 | 101 | 7 | -8 | -4
O=C(O)CCC(=O)Nc1ccc(/C=C/C(=O)C2CC2)cc1 | -16 | · | · | · | · | ·
SMILES | E-sel TNF inh | F-actin modifier | ERa SRC1 pot | Calb biofilm kill | ERb SRC1 inh | ERa SRC1 inh
NC(=O)c1ccc(NC(=O)Cc2csc(-c3ccccc3)n2)cc1 | 28 | · | · | · | · | ·
CCOC(=O)c1c(NC(=O)c2ccco2)sc2c1CCCC2 | -35 | · | 118 | 7 | 6 | 0
COc1ccc2cc3cc(C(=O)Nc4ccc5c(c4)OCCO5)oc3nc2c1 | · | 11 | 209* | 7 | 38 | 71*[fluorescence artefact?]
CCOC(=O)c1c(N)sc(-c2ccccc2)c1C | 38 | -1 | 76 | 0 | 6 | -14
COc1ccccc1CNC(=O)CSc1nnc2ccc(-c3cccnc3)nn12 | 84* | · | · | · | · | ·
COc1ccc(N(C(=O)c2cnccn2)C(C(=O)NC2CCCCC2)c2ccc(O)cc2)cc1 (stereo not given) | -25 | · | · | · | · | ·
Cc1c(F)cccc1NC(=O)CSCC(=O)Nc1ccccc1 | · | 0 | 109 | 3 | -8 | 1
CC1Cc2nc(SCC(=O)Nc3ccc4c(c3)OCO4)n(CCc3ccccc3)c(=O)c2S1 (stereo not given) | -24 | · | 104 | -2 | 12 | 1
N#Cc1cc2cc3c(cc2nc1SCC(=O)OC1CCCCC1)OCO3 | -4 | 9 | 231*[fluorescence artefact?] | 10 | 43 | 32

Bioassay records as filed in PubChem BioAssay.
